Measurements: PubChem BioAssay (EPA / NIEHS)
“And” between values parts separate entries of the source, which are not always exact repeats. Equal values may be shown once. A structure can be active in one record and inactive in another. The source made the active and inactive calls. How the source made its calls: active means hit-call score of the fitted dose curve at least 0.9, where 1 is the maximum; inactive means score below 0.9.

Read-out: Monokine induced gamma interferon (MIG), CXCL9 (gene 4283)
Experiment: BSK_SAg_MIG: BioMAP Diversity Plus: SAg Assay for Monokine induced gamma interferon (MIG) Biomarker Activity (AID 2283092)
Details: primary human HUVEC with PBMC; actives raise or lower the signal
Method in brief: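 Endothelial cells and PBMC were co-cultured, exposed to test chemicals, and sampled 24 h later. MIG was measured by ELISA, and responses were fitted in both directions relative to DMSO.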

| Compound | outcome | AC50 |
| --- | --- | --- |
| FC(F)(F)C(F)(F)C(F)(F)C(F)(F)C(F)(F)C(F)(F)CCS | inactive |  |
| O=C(O)C(F)(F)C(F)(F)OC(F)(F)F | inactive |  |
| FC(F)(I)C(F)(F)C(F)(F)C(F)(F)I | inactive |  |
| O=C(Cl)C(F)(F)C(F)(F)C(F)(F)C(F)(F)C(F)(F)C(F)(F)C(F)(F)C(F)(F)F | inactive |  |
| NC(=O)C(F)(F)C(F)(F)C(F)(F)C(F)(F)F | inactive |  |
| OCC(F)(F)C(F)(F)C(F)(F)C(F)F | inactive |  |
| C=CC(=O)OCC(F)(F)C(F)(F)C(F)(F)C(F)(F)C(F)(F)C(F)(F)C(F)(F)F | inactive |  |
| O=C(O)C(F)(F)C(F)(F)C(F)F | inactive |  |
| FC1CC(F)(F)C(F)(F)C1(F)F (stereo not drawn) | inactive |  |
| OCCCC(F)(F)C(F)(F)C(F)(F)C(F)(F)C(F)(F)C(F)(F)C(F)(F)F |  | 54 µM (active) and 50.8 µM (active) |
| CCc1c(Br)c(Br)c(Br)c(Br)c1Br | inactive |  |
| O=C(CC(=O)C(F)(F)C(F)(F)F)C(F)(F)F | inactive |  |
| O=P(O)(O)OCCC(F)(F)C(F)(F)C(F)(F)C(F)(F)C(F)(F)C(F)(F)F | inactive |  |
| FC(F)(F)C(F)(F)C(F)(F)C(F)(F)C(F)(F)C(F)(F)C(F)(F)I | inactive |  |
| CCO[Si](CCC(F)(F)C(F)(F)C(F)(F)C(F)(F)C(F)(F)C(F)(F)F)(OCC)OCC | inactive |  |
| O=C(O)C(F)(F)C(F)(F)C(F)(F)C(F)(F)C(F)(F)C(F)(F)C(F)(F)C(F)(F)C(F)(F)C(F)F | inactive |  |
| CC(C)(C)C(=O)CC(=O)C(F)(F)C(F)(F)C(F)(F)F | inactive |  |
| CCCCCCCCC(F)(F)C(F)(F)C(F)(F)C(F)(F)C(F)(F)C(F)(F)F | inactive |  |
| FC(F)(F)C(F)(F)C(F)(F)C(F)(F)CCI | inactive |  |

| Compound | outcome | AC50 |
| --- | --- | --- |
| FC(F)(F)C(F)(F)C(F)(F)C(F)(F)C(F)(F)C(F)(F)C(F)(F)C(F)(F)CCS | inactive |  |
| FC(F)(Br)C(F)(F)C(F)(F)C(F)(F)C(F)(F)C(F)(F)Br | inactive |  |
| FC(F)(F)C(F)(F)C(F)(F)C(F)(F)C(F)(F)CCI | inactive |  |
| FC(F)(F)C(F)(F)CNCC(F)(F)C(F)(F)F | inactive |  |
| FC(F)(F)C(F)(F)C(F)(F)C(F)(F)C(F)(F)C(F)(F)CC1CO1 (stereo not drawn) | inactive |  |
| O=C(O)C=C(C(F)(F)F)C(F)(F)F | inactive |  |
| FC(F)(F)C(F)(F)C(F)(F)C(F)(F)C(F)(F)C(F)(F)C(F)(F)C(F)(F)F | inactive |  |
| O=C(O)C(F)(F)C(F)(F)C(F)(F)C(F)(F)C(F)(F)C(F)(F)C(F)(F)C(F)(F)Cl | inactive |  |
| FC(F)(F)C(F)(F)C(F)(F)C(F)(F)C(F)(F)C(F)(F)C(F)(F)Br | inactive |  |
| O=C(O)C(F)(F)C(F)(F)C(F)(F)C(F)(F)C(F)(F)C(F)(F)C(F)(F)C(F)(F)C(F)(F)C(F)(F)C(F)(F)C(F)(F)C(F)(F)F | inactive |  |
| C=CC/C=C/C/C=C/C/C=C/C | inactive |  |
| O=C(O)C(F)(OC(F)(F)C(F)(OC(F)(F)C(F)(F)C(F)(F)F)C(F)(F)F)C(F)(F)F (stereo not drawn) | inactive |  |
| O=S(=O)(OCC(F)F)C(F)(F)F | inactive |  |
| O=C(O)C(F)(F)C(F)(F)C(F)(F)C(F)(F)C(F)(F)C(F)(F)C(F)(F)C(F)(F)C(F)(F)C(F)(F)C(F)(F)C(F)(F)F | inactive |  |
| N=C(N)C(F)(F)C(F)(F)C(F)(F)C(F)(F)C(F)(F)C(F)(F)C(F)(F)F | inactive | 55.4 µM (active) |
| CCCCCCOC(=O)c1ccccc1O | inactive |  |
| C=C(C)C(=O)OCCC(F)(F)C(F)(F)C(F)(F)C(F)(F)C(F)(C(F)(F)F)C(F)(F)F | inactive |  |
| CC(CCl)OP(=O)(OC(C)CCl)OC(C)CCl (stereo not drawn) | inactive |  |

Read-out: not listed separately
Experiment: BSK_SAg_PBMCCytotoxicity: PBMC Cytotoxicity Assessment in the BioMAP Diversity Plus: SAg Assay (AID 2283093);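 further: PBMC viability measured as Alamar Blue reduction fluorescence at 546/580 nm; fitted both ways against DMSO so a hit may be loss or gain of signal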;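 on AC50: PBMC superantigen activated with SEB plus TSST-1 one hour after compound addition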
Details: primary human HUVEC with PBMC
Method in brief: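 HUVEC/PBMC co-culture; PBMC exposed to chemical 1 h before SEB and TSST-1 activation (20 ng/mL each), incubated 90 h, then Alamar Blue 6 h, fluorescence 546/580 nm. Bidirectional fit versus DMSO baseline.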

| Compound | outcome | AC50 |
| --- | --- | --- |
| FC(F)(F)C(F)(F)C(F)(F)C(F)(F)C(F)(F)C(F)(F)CCS | inactive |  |
| O=C(O)C(F)(F)C(F)(F)OC(F)(F)F | inactive |  |
| FC(F)(I)C(F)(F)C(F)(F)C(F)(F)I | inactive | 46.9 µM (active) and 50.1 µM (active) |
| O=C(Cl)C(F)(F)C(F)(F)C(F)(F)C(F)(F)C(F)(F)C(F)(F)C(F)(F)C(F)(F)F | inactive |  |
| NC(=O)C(F)(F)C(F)(F)C(F)(F)C(F)(F)F | inactive |  |
| OCC(F)(F)C(F)(F)C(F)(F)C(F)F | inactive |  |
| C=CC(=O)OCC(F)(F)C(F)(F)C(F)(F)C(F)(F)C(F)(F)C(F)(F)C(F)(F)F | inactive |  |
| O=C(O)C(F)(F)C(F)(F)C(F)F | inactive |  |
| FC1CC(F)(F)C(F)(F)C1(F)F (stereo not drawn) | inactive |  |
| OCCCC(F)(F)C(F)(F)C(F)(F)C(F)(F)C(F)(F)C(F)(F)C(F)(F)F |  | 14.4 µM (active) and 14.8 µM (active) |
| CCc1c(Br)c(Br)c(Br)c(Br)c1Br | inactive |  |
| O=C(CC(=O)C(F)(F)C(F)(F)F)C(F)(F)F | inactive |  |
| O=P(O)(O)OCCC(F)(F)C(F)(F)C(F)(F)C(F)(F)C(F)(F)C(F)(F)F | inactive |  |
| FC(F)(F)C(F)(F)C(F)(F)C(F)(F)C(F)(F)C(F)(F)C(F)(F)I | inactive |  |
| CCO[Si](CCC(F)(F)C(F)(F)C(F)(F)C(F)(F)C(F)(F)C(F)(F)F)(OCC)OCC | inactive |  |
| O=C(O)C(F)(F)C(F)(F)C(F)(F)C(F)(F)C(F)(F)C(F)(F)C(F)(F)C(F)(F)C(F)(F)C(F)F | inactive |  |
| CC(C)(C)C(=O)CC(=O)C(F)(F)C(F)(F)C(F)(F)F | inactive | 53.9 µM (active) |
| CCCCCCCCC(F)(F)C(F)(F)C(F)(F)C(F)(F)C(F)(F)C(F)(F)F | inactive |  |
| FC(F)(F)C(F)(F)C(F)(F)C(F)(F)CCI | inactive | 41.9 µM (active) |

| Compound | outcome | AC50 |
| --- | --- | --- |
| FC(F)(F)C(F)(F)C(F)(F)C(F)(F)C(F)(F)C(F)(F)C(F)(F)C(F)(F)CCS | inactive |  |
| FC(F)(Br)C(F)(F)C(F)(F)C(F)(F)C(F)(F)C(F)(F)Br | inactive |  |
| FC(F)(F)C(F)(F)C(F)(F)C(F)(F)C(F)(F)CCI | inactive |  |
| FC(F)(F)C(F)(F)CNCC(F)(F)C(F)(F)F | inactive |  |
| FC(F)(F)C(F)(F)C(F)(F)C(F)(F)C(F)(F)C(F)(F)CC1CO1 (stereo not drawn) | inactive |  |
| O=C(O)C=C(C(F)(F)F)C(F)(F)F | inactive |  |
| FC(F)(F)C(F)(F)C(F)(F)C(F)(F)C(F)(F)C(F)(F)C(F)(F)C(F)(F)F | inactive |  |
| O=C(O)C(F)(F)C(F)(F)C(F)(F)C(F)(F)C(F)(F)C(F)(F)C(F)(F)C(F)(F)Cl | inactive |  |
| FC(F)(F)C(F)(F)C(F)(F)C(F)(F)C(F)(F)C(F)(F)C(F)(F)Br | inactive |  |
| O=C(O)C(F)(F)C(F)(F)C(F)(F)C(F)(F)C(F)(F)C(F)(F)C(F)(F)C(F)(F)C(F)(F)C(F)(F)C(F)(F)C(F)(F)C(F)(F)F | inactive |  |
| C=CC/C=C/C/C=C/C/C=C/C | inactive |  |
| O=C(O)C(F)(OC(F)(F)C(F)(OC(F)(F)C(F)(F)C(F)(F)F)C(F)(F)F)C(F)(F)F (stereo not drawn) | inactive |  |
| O=S(=O)(OCC(F)F)C(F)(F)F | inactive |  |
| O=C(O)C(F)(F)C(F)(F)C(F)(F)C(F)(F)C(F)(F)C(F)(F)C(F)(F)C(F)(F)C(F)(F)C(F)(F)C(F)(F)C(F)(F)F | inactive |  |
| N=C(N)C(F)(F)C(F)(F)C(F)(F)C(F)(F)C(F)(F)C(F)(F)C(F)(F)F |  | 45.9 µM (active) and 55.1 µM (active) |
| CCCCCCOC(=O)c1ccccc1O |  | 36.9 µM (active) and 44.8 µM (active) |
| C=C(C)C(=O)OCCC(F)(F)C(F)(F)C(F)(F)C(F)(F)C(F)(C(F)(F)F)C(F)(F)F | inactive |  |
| CC(CCl)OP(=O)(OC(C)CCl)OC(C)CCl (stereo not drawn) | inactive |  |
